# Assay results: PubChem BioAssay (Tox21)
# Results filed as inconclusive are left out. Entries that show only a call come without a potency. A number with no mark means an inactive call. Active and inactive are the calls of the source. Calls follow the shape of the dose curve; as a rule, active = well fitted activation curve with a large enough effect in the repeat runs; inconclusive = weak or mixed curves; inactive = flat fitted curve, though single readings scatter.
# Assay: A CellTox Green Cytotoxicity Assay to monitor cytotoxicity in HepG2 cells - 40 hour (AID 1224879); also: nearly all actives have a fitted effect of over 40% in size
# Settings: CellTox Green fluorescence; series mostly up to 76.8 µM
# Description: National Center for Advancing Translational Sciences [NCATS]
# NIH Chemical Genomics Center [NCGC]
# U.S. Environmental Protection Agency [EPA]
# National Institutes of Environmental Health Sciences [NIEHS]
# National Toxicology Program [NTP]
# Cell-based models are critical for drug discovery. Determining the natural cytotoxic effects resulting from test compounds is an essential research activity. A CellTox Green Cytotoxicity Assay to monitor cytotoxicity in real time of continues cell culture during 40 hours of the compound treatment was used to screen Tox21 10K library compounds in HepG2 cells. CellTox Green Cytotoxicity Assay is a nonlytic, homogeneous, biofluorescent method to measure cytotoxicity in cell culture after experimental manipulation. The assay system uses a proprietary asymmetric cyanine dye that is excluded from viable cells but preferentially stains the dead cell's DNA. […] Viable cells produce no appreciable increases in fluorescence. Therefore, the fluorescence signal produced by the binding interaction with dead cell DNA is proportional to cytotoxicity.
# The mixture of HepG2 cell suspension and reagents were dispensed at 600cells/6 ul/well in 1536-well tissue culture treated black solid bottom plates using a Multidrop dispenser. After the assay plates were incubated at a 37 C/5% CO2 incubator for 5 hours, 23 nL of compounds dissolved in DMSO, positive and negative controls was transferred to the assay plate by a pintool work station. The plates were incubated at 37 C for 40 hours. The fluorescence intensity were measured at 0h, 8h, 16h, 24h, 32h and 40h time points using ViewLux plate reader during compound treatment.
# Potency is read from the fitted curve at half-maximal effect.
Compound,Potency,cytotoxicity increase
CN(C)c1cc(NC(=O)CNC(C)(C)C)c(O)c2c1C[C@H]1C[C@H]3[C@H](N(C)C)C(=O)C(C(N)=O)=C(O)[C@@]3(O)C(=O)C1=C2O,inactive,
CCCC(C)C(O)CC (stereo not given),inactive,
NNC(=O)CCCCC(=O)NN,inactive,
CC(CC(=O)Cl)CC(C)(C)C (stereo not given),inactive,
CCCCCCCCCCCCCCCC/C=C/C1CC(=O)OC1=O (stereo not given),inactive,
C=CC(=O)CC,inactive,
CC(C)(C)c1ccc(N)cc1,61.7 µM (active),
CC(C)=CCC/C(C)=C\C#N,inactive,
O=CN1CCCCC1,inactive,
C[C@]12C=CC(=O)C=C1[C@@H](F)C[C@@H]1[C@@H]2[C@@H](O)C[C@@]2(C)[C@H]1CC[C@]2(O)C(=O)CO,inactive,
C[C@@H](CN1CC(=O)NC(=O)C1)N1CC(=O)NC(=O)C1,inactive,
C=CCN1CCc2nc(N)sc2CC1,inactive,
NC(=O)CC[C@@H](N)C(=O)O,inactive,
CCCCS,inactive,
O=C1CCCc2c(O)cccc21,9.52 µM (active),
O=Cc1ccccc1S(=O)(=O)O,inactive,
CO/N=C(\C(=O)O)c1csc(NC(=O)CCl)n1,inactive,
CN(C)CCc1c[nH]c2ccc(C[C@H]3COC(=O)N3)cc12,inactive,
CCCCN=C(N)N=C(N)N,inactive,
O=C(O)Cc1ccccc1Oc1ccc(Cl)cc1Cl,inactive,

Compound,Potency,cytotoxicity increase
O=C[C@@H](O)[C@H](O)[C@H](O)CO,inactive,
CC[C@@]1(c2ccccc2)NC(=O)N(C)C1=O,inactive,
C=COCCCCO,inactive,
CC(C)(C)C(=O)NCCCC(=O)O,inactive,
CCOCCOCCOC(C)=O,inactive,
CCOC(=O)[C@H](CCc1ccccc1)N[C@H]1CS[C@H](c2cccs2)CN(CC(=O)O)C1=O,inactive,
COc1cc(OC)cc(OC)c1,inactive,
Cc1ccc2ccccc2n1,inactive,
Cc1cc(C)c(C)c(C)c1,inactive,
C=CC(=O)OCCOCCOCC,inactive,
C[C@@H]1NC(=O)[C@@H](N)CNC(=O)[C@H](C2CCNC(N)=N2)NC(=O)/C(=C/NC(N)=O)NC(=O)[C@H](CNC(=O)C[C@@H](N)CCCN)NC1=O (stereo not given in full),,-3.78% [at 0.29 µM]
O=c1c(O)c(O)c1=O,inactive,
C=CCOC(=O)CCCCCCCC,inactive,
Cc1ccccc1OCC(=O)O,inactive,
CCCCOCCCC,inactive,
CCc1ncc(C)[nH]1,inactive,
CC(C)c1cc(C(C)C)cc(C(C)C)c1,inactive,
CCN(CC)CC,inactive,
NS(=O)(=O)c1cc2c(cc1C(F)(F)F)NCNS2(=O)=O,inactive,
CCOc1ccccc1OCCN[C@H](C)Cc1ccc(OC)c(S(N)(=O)=O)c1,inactive,
